“And” between values parts separate entries of the source, which are not always exact repeats. Equal values may be shown once. About 11,000 (3.5%) of roughly 310,000 compounds were called active. Inconclusive results (about 4%) are left out. The call rests on the fitted dose curve; in most records, active means well fitted inhibition curve with a large enough effect; inconclusive means small, poorly fitted or top-dose-only effect, or another doubt; inactive means no such curve, though single readings can be large or run the other way. Shown is part of a subset that was picked to be rich in actives.
Potency means the concentration at half of the fitted maximal effect.

The assay addresses 4'-phosphopantetheinyl transferase ffp (Bacillus subtilis) (UniProt Q9F4F7). Nature of the assay: qHTS Assay for Inhibitors of Bacillus subtilis Sfp phosphopantetheinyl transferase (PPTase).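 Further: the enzyme is Sfp with the accession as filed and its product quenches rhodamine fluorescence.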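 On largest response in the series, negative = inhibition: 0% = enzyme reaction without inhibitor and -100% = no enzyme wells.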 The conditions noted are these: Biochemical Sfp PPTase activity. In a few lines: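 Reaction rates are the 30-min fluorescence difference (ex 525, em 598 nm) in wells containing 15 nM Sfp, 5 uM rhodamine-CoA and 12.5 uM BHQ-2-YbbR at pH 7.6 with 10 mM MgCl2.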
Consider `O=c1c2ccccc2nc(/C=C/c2ccc(F)cc2)n1-c1ccccc1O`, for which the largest response in the series, negative = inhibition is -2% (inactive).

With `CC[N+]1(CCOC(=O)C(O)(c2ccccc2)c2ccccc2)CCCCC1`, the largest response in the series, negative = inhibition is 12% (inactive).

Take `Clc1ccc([C@@H]2C[C@H]3CC[C@@H]2N3)cn1`: the largest response in the series, negative = inhibition was 9.37% (inactive).

For the molecule `O=C(O)C1CSC(c2cccnc2)N1` (stereo not drawn), the Potency is 56.2 µM (active).

`N#Cc1c(Cl)c(Cl)c(Cl)c(C#N)c1Cl`: the largest response in the series, negative = inhibition was -8.59% (inactive).

For the molecule `CCN1C[C@]2(C)CC[C@H](O)[C@@]34[C@@H]5CC6[C@@H](OC)C[C@@](O)([C@@H]5[C@@H]6O)[C@H](C[C@@H]23)[C@H]14`, the largest response in the series, negative = inhibition was 12.6% (inactive).

For the molecule `O=C1NC(=O)N(Cc2ccco2)C(=O)/C1=C\c1cccn1CCOc1ccccc1`, the Potency is 20 µM (active).

Take `CC(c1ccccc1)(c1ccccc1)c1ccncc1`: the largest response in the series, negative = inhibition is 5% (inactive).

Regarding `Cc1cccc(N2C(=O)NC(=O)/C(=C\c3cnn(-c4ccccc4)c3)C2=O)c1`, the Potency is 39.8 µM (active).

Turning to `COC(=O)c1ccc2[se]c(CC3CCCCC3)c(I)c2c1`, the largest response in the series, negative = inhibition was -1.34% (inactive).

Take `CN=C(NC#N)NCCSCc1nc[nH]c1C`: the largest response in the series, negative = inhibition is 5.33% (inactive) and -12.8% (inactive) and 5.86% (inactive).

As to `C[C@@H]1C[C@@H]2O[C@H]2/C=C\C=C\C(=O)Cc2c(Cl)c(O)cc(O)c2C(=O)O1`, the Potency is 15.8 µM (active).

Consider `CN(C)C[C@H]1CCCC[C@]1(O)c1cccc(O)c1`, for which the largest response in the series, negative = inhibition was 5.94% (inactive).

Consider `C[C@]12CC[C@H](O)C[C@@H]1CC[C@H]1[C@H]2CC[C@]2(C)C(=O)CC[C@@H]12`, for which the largest response in the series, negative = inhibition is -1.51% (inactive) and 34.7% (inactive) and 1.49% (inactive).

On to `N[C@H](C(=O)O)c1cc(=O)[nH]o1`, for which the largest response in the series, negative = inhibition was 2.79% (inactive).

Regarding `O=C1NC(=O)C(CCc2ccccn2)(Cc2cccc(Cl)c2Cl)C(=O)N1c1ccc(Br)cc1` (stereo not drawn), the largest response in the series, negative = inhibition is 4.65% (inactive).

`O=C1NC(=O)N(c2ccc(F)cc2)C(=O)/C1=C/c1ccc2c(c1)CCCN2Cc1ccccc1`: the Potency is 44.7 µM (active).

Regarding `CN(C)/C=C(\C=[N+](C)C)c1[nH]ncc1[N+](=O)[O-]`, the largest response in the series, negative = inhibition was 0.787% (inactive).

As for `COC(=O)N1C(c2ccccc2)C1c1ccccc1` (stereo not drawn), the largest response in the series, negative = inhibition was 17.3% (inactive).

On to `CCCN(C/C=C/I)C1CCc2ccc(O)cc2C1` (stereo not drawn), for which the largest response in the series, negative = inhibition is -26.2% (inactive).

For `CC(C(=O)Nc1ccc(Cl)cc1Cl)N1CC=C(c2ccccc2)CC1` (stereo not drawn), the Potency is 56.2 µM (active).

With `c1ccc(N2CC[C@@]3(CCCNC3)C2)nc1`, the largest response in the series, negative = inhibition was -23.5% (inactive).

Consider `COc1ccc(CCn2c(O)c(C=NCCCn3ccnc3)c(=O)[nH]c2=O)cc1OC`, for which the largest response in the series, negative = inhibition was 15.8% (inactive).

Consider `CN(C)[C@@H]1C(=O)C(C(N)=O)=C(O)[C@@]2(O)C(=O)C3=C(O)c4c(O)cccc4[C@@](C)(O)C3CC12` (stereo partly drawn), for which the largest response in the series, negative = inhibition is -6.86% (inactive).

Consider `CNC(C)[C@@H](O)c1ccccc1` (stereo partly drawn), for which the largest response in the series, negative = inhibition is 20.7% (inactive).

For `COC([CH2][Hg])CNC(=O)c1ccccc1OCC(=O)O` (stereo not drawn), the Potency was 0.398 µM (active).

Consider `CCCCCCN=C(CC)c1c(O)n(CCCC)c(=O)[nH]c1=O`, for which the largest response in the series, negative = inhibition was -9.2% (inactive).

On to `Cc1cc(C)cc(NC(=S)NC2CC3CCCC(C2)N3Cc2cccs2)c1` (stereo not drawn), for which the largest response in the series, negative = inhibition was 14.7% (inactive).

`CCN1C[C@]2(COC)C(O)C[C@H](OC)[C@@]34C5C[C@]6(O)C(OC)C(O)[C@](OC(C)=O)(C5C6OC(=O)c5ccccc5)C(C(OC)C23)C14` (stereo partly drawn): the largest response in the series, negative = inhibition was 5.25% (inactive).

For `CN(C)C(=O)Oc1ccc2c(c1)O/C(=C\c1ccccc1)C2=O`, the largest response in the series, negative = inhibition is 2.07% (inactive).

On to `Cc1ccc(-n2c(O)c(C=NCC3CCCO3)c(=O)[nH]c2=O)c(C)c1` (stereo not drawn), for which the largest response in the series, negative = inhibition is -4.95% (inactive).

With `O=C(O)CCn1cc(C=C2C(=O)NC(=S)NC2=O)c(-c2cccc(Br)c2)n1`, the Potency was 25.1 µM (active).

Turning to `N[C@H](Cc1o[nH]c(=O)c1Cl)C(=O)O`, the Potency is 79.4 µM (active).

Regarding `CC(C)(c1ccc(OC[C@@H]2CO2)cc1)c1ccc(OC[C@H]2CO2)cc1`, the largest response in the series, negative = inhibition is -26.3% (inactive).

In the case of `N#Cc1cc(Br)c(O)c(Br)c1`, the largest response in the series, negative = inhibition was 9.61% (inactive).

On to `COc1ccccc1-c1[se]c2ccccc2c1I`, for which the largest response in the series, negative = inhibition is -3.36% (inactive).

For `C=CCN1C(=O)NC(=O)/C(=C/c2ccc(OCC(=O)Nc3ccc(C)cc3)cc2)C1=O`, the Potency is 35.5 µM (active).

Take `COc1cccc(-c2nc3ccc(N4CCN(C)CC4)cc3[nH]2)c1`: the largest response in the series, negative = inhibition is -7.35% (inactive).

Turning to `CN1CCN(C(=S)SCC(=O)Nc2ccc(Cl)cc2C(=O)c2ccccc2)CC1`, the largest response in the series, negative = inhibition is -8.26% (inactive).

In the case of `CC(Cc1cccs1)NCc1ccc(Cl)cc1` (stereo not drawn), the largest response in the series, negative = inhibition is 26% (inactive).

For `Cc1ccnc(-n2c(C)cc(/C=C3\C(=O)NC(=S)N(C)C3=O)c2C)c1`, the Potency was 25.1 µM (active).

Consider `O=c1[nH]c(O)c(C=Nc2cc(F)cc(F)c2)c(=O)[nH]1`, for which the largest response in the series, negative = inhibition was -4.22% (inactive).

With `OC(Cn1c2ccccc2c2ccccc21)C[n+]1ccccc1` (stereo not drawn), the largest response in the series, negative = inhibition was 4.01% (inactive).

Turning to `COc1cc(C(=S)N2CCOCC2)ccc1O`, the largest response in the series, negative = inhibition is 14.2% (inactive).

`CC[N+]1(C)CCCC(OC(=O)C(O)(c2ccccc2)c2ccccc2)C1` (stereo not drawn): the largest response in the series, negative = inhibition is 15.8% (inactive) and 11.5% (inactive).

Consider `CC1CCCCN1Cc1cccnc1` (stereo not drawn), for which the largest response in the series, negative = inhibition is -23.2% (inactive).

For the molecule `CN1C2CC3CC1C(O3)C2O` (stereo not drawn), the largest response in the series, negative = inhibition was -0.102% (inactive).

As to `CC(=C1C(=O)c2ccccc2C1=O)N1CCN(CCN=Cc2c(O)n(C)c(=O)n(C)c2=O)CC1`, the largest response in the series, negative = inhibition was 10.2% (inactive).

In the case of `NC[C@H](O)c1ccc(O)cc1`, the largest response in the series, negative = inhibition is 5.47% (inactive).

`CC(C)c1ccc(O)c(CN2CCN(c3ccccc3)CC2)c1`: the largest response in the series, negative = inhibition was 7.52% (inactive).

With `CC(=O)c1c(O)c(C)c(O)c(Cc2c(O)c3c(c(C(=O)/C=C\c4ccccc4)c2O)OC(C)(C)C=C3)c1O`, the largest response in the series, negative = inhibition is -29.6% (inactive).

Consider `C=CCN(CC=C)C(=O)Nc1ccc(OCC)cc1`, for which the largest response in the series, negative = inhibition was 0.3% (inactive).

In the case of `c1cncc(CNC2=NCCC2)c1`, the largest response in the series, negative = inhibition is 12.2% (inactive).
